# G9a block – G9a (human) methyltransferase inhibition; Q96KQ7; G9a H3K9 monomethylation, AlphaScreen, 2 h; Potency, µM (top dose mostly 102 µM), without a hit: at the top dose activity, negative = inhibition, hits mostly inhibitors; 350,000 compounds, 8.8% hits; AID 504332; further: on the % scale 0 is the no-effect control and ±100 the full control effect; nearly all actives have a fitted effect of over 75% in size
#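 Step 1: enzyme (final 20 nM) with compound, 15 min RT. Step 2: substrate peptide 500 nM and SAM 20 uM, 2 h RT. Step 3: anti-H3K9me1 antibody and AlphaScreen beads, 10 min, then plate read.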
# JMJD2A Tudor – inhibitors of human JMJD2A Tudor domain | Potency, µM (series often up to 114 µM), for inactives: top-dose activity change, negative = inhibition, most hits filed as inhibitors | AID 504339 | AlphaScreen JMJD2A-Tudor / H3K4me3 peptide binding | O75164 | 390,000 compounds, 4.4% hits; further: on the % scale 0 is the no-effect control and ±100 the full control effect; nearly all actives have a fitted effect of over 50% in size
# L3MBTL1 inh – blocks human L3MBTL1; Q9Y468; AlphaScreen L3MBTL1–H3K9me1 peptide binding; Potency, µM (series often up to 57.1 µM), for inactives: at the highest dose activity, negative = inhibition, actives largely listed as inhibitors; 230,000 compounds, 0.66% hits; AID 485360; further: on the % scale 0 is the no-effect control and ±100 the full control effect; nearly all actives have a fitted effect of over 60% in size
# Target sequence (Q9Y468 whole entry, looked up): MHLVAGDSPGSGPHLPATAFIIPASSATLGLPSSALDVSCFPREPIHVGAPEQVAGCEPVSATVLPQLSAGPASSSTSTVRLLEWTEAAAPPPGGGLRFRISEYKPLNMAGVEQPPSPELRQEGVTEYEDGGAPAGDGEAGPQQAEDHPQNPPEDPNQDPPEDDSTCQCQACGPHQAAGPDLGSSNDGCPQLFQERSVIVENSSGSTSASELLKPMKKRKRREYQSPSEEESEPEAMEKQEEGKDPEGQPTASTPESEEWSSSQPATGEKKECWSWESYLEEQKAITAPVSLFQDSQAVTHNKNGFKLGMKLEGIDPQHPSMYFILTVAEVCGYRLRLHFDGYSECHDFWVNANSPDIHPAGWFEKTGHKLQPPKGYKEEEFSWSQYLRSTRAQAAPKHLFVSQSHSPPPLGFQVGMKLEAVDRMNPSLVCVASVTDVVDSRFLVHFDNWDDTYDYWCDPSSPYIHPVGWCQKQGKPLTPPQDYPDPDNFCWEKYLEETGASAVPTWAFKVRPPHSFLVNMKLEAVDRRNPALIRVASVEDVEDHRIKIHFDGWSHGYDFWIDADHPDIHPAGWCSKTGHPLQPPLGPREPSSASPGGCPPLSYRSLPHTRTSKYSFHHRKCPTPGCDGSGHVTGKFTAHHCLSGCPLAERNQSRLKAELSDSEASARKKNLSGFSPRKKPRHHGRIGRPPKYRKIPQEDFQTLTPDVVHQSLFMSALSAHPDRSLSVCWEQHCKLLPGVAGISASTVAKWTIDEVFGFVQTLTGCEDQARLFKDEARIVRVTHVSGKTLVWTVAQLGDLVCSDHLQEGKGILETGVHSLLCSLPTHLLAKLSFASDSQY
#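 AlphaScreen assay: L3MBTL1 (50 nM final) was preincubated 30 min at room temperature with biotinylated H3(1-15)K9me1 peptide (75 nM final), then 30 min with library compounds; streptavidin donor and nickel chelate acceptor beads (10 ug/mL final) added, 30 min dark.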
# Sfp inh – blocks B. subtilis Sfp PPTase activity; 310,000 compounds, 3.5% hits; Biochemical Sfp PPTase activity, qHTS; Q9F4F7; AID 1490; Potency, µM, for the others: largest response in the series, negative = inhibition, usual class: inhibitors;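 further: the enzyme is Sfp with the accession as filed and its product quenches rhodamine fluorescence; 0% = enzyme reaction without inhibitor and -100% = no enzyme wells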
#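 Fluorescence-quenching assay: 15 nM Sfp-PPTase preincubated 15 min at room temperature with compound, then 5 uM rhodamine-CoA and 12.5 uM BHQ-2-labelled YbbR peptide added. Fluorescence (ex 525/em 598 nm) read at start and after 30 min; difference gives rate.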
# HP1b chromo inh – inhibitors of HP1-beta chromodomain binding to methylated histone tails | P83916 | AlphaScreen HP1-beta / biotin-H3K9me3 peptide binding | Potency, µM (highest dose often 114 µM), for inactives: at the top dose activity change, negative = inhibition, usual class: inhibitors | 390,000 compounds, 0.56% hits | AID 540317; further: nearly all actives have a fitted effect of over 70% in size
#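 HP1-beta protein (50 nM final) preincubated 30 min at room temperature with biotinylated H3(1-18)K9me3 peptide (50 nM) in PBS pH 7.4, 0.01% Tween-20, then compound added for 30 min. AlphaScreen streptavidin donor/nickel chelate acceptor beads (10 ug/mL final), 30 min dark, luminescence read.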
# BAZ2B block – inhibitors of human BAZ2B bromodomain. 360,000 compounds, 4.4% hits. Potency, µM (top dose mostly 114 µM), inactives show top-dose activity change, negative = inhibition, most hits filed as inhibitors. AlphaScreen BAZ2B-H3K14Ac peptide displacement. AID 504333. Q9UIF8; further: on the % scale 0 is the no-effect control and ±100 the full control effect; nearly all actives have a fitted effect of over 60% in size
#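 In this displacement format the biotinylated H3(5-23) peptide acetylated at Lys14 serves as ligand at 50 nM, with BAZ2B at 50 nM in PBS pH 7.4 containing 0.01% Tween-20. Donor and acceptor beads are 10 ug/mL final.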
# Numbers without * were called inactive; ? = inconclusive; . = not tested or not shown; ! = not active in a repeat; [ ] = remark or other dose. Only some compounds are listed: those with a hit (about 12% of all), similar ones and a draw of the others. The call rests on the fitted dose curve; in most records, active means well fitted curve in the direction sought with a large enough effect; inconclusive means small, poorly fitted or top-dose-only effect, or another doubt; inactive means no such curve, though single readings can be large; an effect the other way counts as inactive or inconclusive. Potency means the concentration at half of the fitted maximal effect.
SMILES,G9a block,JMJD2A Tudor,L3MBTL1 inh,Sfp inh,HP1b chromo inh,BAZ2B block
COC(=O)/C(=C/c1ccco1)NC(=O)c1ccc(Br)o1,44.7µM*,-2.1%,-8.1%,44.7µM*,51.6%,13.5%
CCOC(=O)NC(NC(=S)Nc1ccccc1[N+](=O)[O-])C(Cl)(Cl)Cl (stereo unspecified),?,-35.7%,.,2.5%,-10.0%,-10.7%
CC(=O)c1ccccc1OCCOCCOCCOc1ccccc1C(C)=O,.,-0.8%,8.2%,29.7%,21.1%,-14.0%
Cc1cccc(C)c1Nc1c(-c2ccccn2)nc2ccccn12,39.8µM*,44.7µM*,?,15.9%,?,25.1µM*
CC(=O)N1CCN(c2ccc(NC(=O)c3ccc(C(C)(C)C)cc3)cc2)CC1,11.2µM*,-28.0%,-12.9%,-17.1%,1.8%,-8.3%
NC(N)=NC[C@@H]1COC2(CCCCC2)O1,28.9%[21.5 µM],.,.,15.9%,.,.
Cc1nc2ccccn2c1C(=O)NNC(=S)Nc1ccc(Cl)cc1,1.26µM*,?,7.1%,-0.1%,-14.5%,3.3%
c1ccc(C2CSc3ccccc3N2)cc1 (stereo unspecified),8.91µM*,?,.,56.2µM*,-11.5%,?
COc1ccc(-n2nc3ccc(NC(=O)c4cccc(OCCC(C)C)c4)cc3n2)cc1,21.0%[59 µM],-7.8%,.,.,70.3%,14.7%
CC1Cc2ccccc2N1C(=O)CNc1cccc(S(=O)(=O)N2CCCC2)c1 (stereo unspecified),50.1µM*,6.31µM*,-9.2%,2.4%,-21.9%,?
Cc1ccc(CNC(=O)c2ccc(CSCc3c(F)cccc3Cl)o2)cc1,-1.7%[59 µM],-1.8%,.,.,42.2%,-4.2%
O=[N+]([O-])c1ccc(CNc2ccc(Cl)cc2)s1,44.7µM*,?,.,2.5%,?,35.5µM*
O=C(Nc1ccc(-n2cccn2)cc1)C1CCCCN1Cc1cccc2cccnc12 (stereo unspecified),19.8%[59 µM],-29.3%,.,-2.5%,12.1%,?
CC1=C(C(=O)Nc2ccccc2)C(c2cccn2C)n2ncnc2N1 (stereo unspecified),7.6%[59 µM],-9.3%,.,.,15.0%[57 µM],-20.8%
COc1ccc(OCCN2CCOCC2)cc1,31.6µM*,50.1µM*,.,-7.0%,?,?
Cc1ccc(/C=C2\SC(=S)N(c3c(C)n(C)n(-c4ccccc4)c3=O)C2=O)cc1,.,?,-13.3%,?,-13.4%,?
CC(C)OC(=O)C(=O)NNc1ccccc1,?,-9.0%,-6.8%,-23.3%,31.9%,-37.4%
CCN(CC)C(=S)SCC(=O)c1ccccc1,-1.1%,20.3%,12.7%,14.4%,57.7%,26.5%[57.1 µM]
CCOC(=O)c1ccc(NC(=O)c2nc(S(=O)(=O)Cc3ccccc3)ncc2Cl)cc1,22.4µM*,-16.0%,.,?,-11.3%[57 µM],-29.5%
CCc1ccc(/C=C/C(=O)c2c(C)cc(C)[nH]c2=O)cc1,56.2µM*,-3.3%,2.0%,8.0%,41.6%,4.7%
COc1ccc(C(=S)N2CCOCC2)cc1OC(=O)c1cc(OC)c(OC)c(OC)c1,7.94µM*,?,.,44.7µM*,?,?
CN(O)/C=C1\C(=O)Nc2ccccc21,50.1µM*,-28.3%,.,50.1µM*,-8.9%,-6.3%
Cc1ccc(S(=O)(=O)c2nc(-c3cccs3)oc2N2CCC(C)CC2)cc1,?,?,.,.,-16.7%,?
CC1(C)CC(=O)c2c(oc3c(Cl)cc(NS(=O)(=O)c4ccc(Br)cc4)cc23)C1,11.2%[59 µM],-15.9%,.,.,1.3%,-1.1%
Cn1c(=O)c2cc(S(=O)(=O)Nc3cccc(F)c3)ccc2n(C)c1=O,?,-13.0%,.,12.1%,35.9%,6.3%
SMILES,G9a block,JMJD2A Tudor,L3MBTL1 inh,Sfp inh,HP1b chromo inh,BAZ2B block
COc1ccc(C(=O)N2CCC(C(=O)Nc3ccc(OC)cc3OC)CC2)cc1,-6.2%[59 µM],-6.2%,.,.,17.8%,-1.8%
Cc1nc2sc(C(c3ccc(Cl)cc3)N3CCN(c4ccccc4F)CC3)c(O)n2n1 (stereo unspecified),?,-24.8%,-6.0%,1.4%,15.7%,-30.4%
O=C(O)c1ccc(/C=N/NC(=S)NCCN2CCOCC2)cc1,-41.6%,31.6µM*,21.3%,50.1µM*,27.3%,-5.2%
COc1ccc([C@H]2OCC3C2CO[C@@H]3c2ccc(OC)c(OC)c2)cc1OC (stereo partly specified),.,.,.,1.1%,.,.
S=C(Nc1ccc2cn[nH]c2c1)Nc1ccc(Cl)cc1Cl,28.2µM*,?,-8.7%,15.8µM*,-22.1%,?
COc1cc(OC)cc(-c2nnc(SCC(=O)c3ccc([N+](=O)[O-])cc3)o2)c1,5.6%[59 µM],2.2%,.,.,44.0%,-17.0%
CCOc1ccc(OCC)c(NC(=O)CN2CCN(CC)CC2)c1,20µM*,0.891µM*,-8.3%,-3.3%,?,?
O=C1CCCC/C1=N\Nc1ccc(OCc2ccccc2)cc1,39.8µM*,-28.9%,5.8%,-1.0%,-6.1%,-23.1%
CCc1nc(-c2ccccc2)c2ccccn12,15.8µM*,2.4%,.,28.2µM*,34.6%,.
S=c1[nH]nc(-c2ccccc2Br)n1Cc1ccccc1,.,-74.2%,15.5%,-7.8%,-10.7%,-2.7%
CCN(C(=O)C(NS(=O)(=O)c1cccc2nsnc12)c1ccccc1)c1ccccc1 (stereo unspecified),2.82µM*,?,.,.,5.3%,.
COc1ccc2c(c1)c1c(c(=O)n(-c3cccc(Cl)c3)c(=O)n1CC(=O)N1CCCC1)n2C,-5.9%[59 µM],-3.4%,.,.,6.1%,-11.0%
COC(=O)N1CCC[C@@]2(CCN(c3ncccn3)C2)C1,7.5%[12.7 µM],.,.,16.8%,.,.
Cc1ccc(S(=O)(=O)N2CCC(n3c(C)nc4cccnc43)CC2)c(C)c1,-4.3%[59 µM],-0.3%,.,.,18.9%,-2.8%
COc1cccc(CN(C)CC(=O)Nc2sc3c(c2C#N)CCC3)c1OC,-33.3%,-7.7%,-27.7%,-27.9%,40.3%,79.4µM*
COC(=O)c1cc(NC(=S)N2CCN(C(=O)C3CCCO3)CC2)cc(C(=O)OC)c1 (stereo unspecified),-5.6%,-7.0%,3.4%,5.6%,34.9%,-2.3%
CC1CCN(C(=O)CSc2c(C(C)C)cnc3c2c(=O)n(C)c(=O)n3C)CC1,?,-18.8%,.,.,23.4%[57 µM],-6.5%
C#CCOCCOCCOCCNc1nc(N2CCN(C(=O)[C@H](Cc3ccc(O)cc3)n3cc([C@@H](N)CC(C)C)nn3)CC2)nc(N2CCN(C(=O)[C@H](Cc3cc4ccccc4[nH]3)n3cc([C@@H](N)CC(C)C)nn3)CC2)n1,4.8%[12.7 µM],10µM*,-13.6%,-19.0%,-9.6%,25.1µM*
CS(=O)(=O)c1ccc(C(=O)Nc2nc(-c3ccco3)c(-c3ccco3)s2)cc1,10µM*,?,7.08µM*,.,39.8µM*,39.8µM*
Cc1ccc(C(=O)NCC(c2ccco2)S(=O)(=O)c2ccc(Cl)cc2)cc1C (stereo unspecified),3.4%[59 µM],-14.0%,.,.,13.0%,-12.7%
